In PMC5700166:

Key:
Assay in all cases: protein-binding microarray (PBM); PBM: ~300 nM protein, 6 mM HEPES pH 7.8, 80 mM KCl, 0.5 mM EDTA, 0.5 mM EGTA, 6% glycerol, 35 ng/ul poly-dIdC, 1% milk, 1 h, room temperature; Ap Aiptasia and Nv Nematostella (sea anemones) / Co Capsaspora / Aq Amphimedon (sponge) / Dm Drosophila / Hu human; RHD is the Rel homology domain; high values mean tight binding
Conditions in all cases: dsDNA, one strand shown
GST-Ap-NF-kB RHD = target: T1, GST-Ap-NF-kB RHD (Exaiptasia pallida (Aiptasia), UniProt A0A913YAJ5 2-422)
T1 sequence: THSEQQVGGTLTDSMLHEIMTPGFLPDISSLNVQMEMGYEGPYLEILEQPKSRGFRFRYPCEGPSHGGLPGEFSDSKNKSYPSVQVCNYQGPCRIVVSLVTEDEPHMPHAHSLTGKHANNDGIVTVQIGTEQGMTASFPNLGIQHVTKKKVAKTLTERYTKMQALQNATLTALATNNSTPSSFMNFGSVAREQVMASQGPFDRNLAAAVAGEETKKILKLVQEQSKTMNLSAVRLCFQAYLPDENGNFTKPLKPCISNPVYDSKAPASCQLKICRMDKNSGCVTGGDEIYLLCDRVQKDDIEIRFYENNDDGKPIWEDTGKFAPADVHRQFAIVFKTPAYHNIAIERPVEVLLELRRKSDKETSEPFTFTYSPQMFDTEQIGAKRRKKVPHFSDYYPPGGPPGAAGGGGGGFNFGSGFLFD

[1] = target: T2, GST-Nv-NF-kB (Cys allele) (Nematostella vectensis, UniProt E5G601 2-411)
T2 sequence: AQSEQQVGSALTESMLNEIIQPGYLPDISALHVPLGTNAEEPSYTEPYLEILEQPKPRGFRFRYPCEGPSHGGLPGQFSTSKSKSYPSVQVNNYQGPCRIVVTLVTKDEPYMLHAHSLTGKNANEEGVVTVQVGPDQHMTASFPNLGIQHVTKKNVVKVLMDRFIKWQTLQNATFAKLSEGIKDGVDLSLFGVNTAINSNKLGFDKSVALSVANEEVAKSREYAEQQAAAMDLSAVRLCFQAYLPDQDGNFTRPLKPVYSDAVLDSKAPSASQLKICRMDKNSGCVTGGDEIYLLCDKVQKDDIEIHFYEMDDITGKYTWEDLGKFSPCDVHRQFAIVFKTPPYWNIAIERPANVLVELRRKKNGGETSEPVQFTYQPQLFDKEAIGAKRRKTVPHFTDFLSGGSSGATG

GST-Co-NF-kB = target: T3, GST-Co-NF-kB (Capsaspora owczarzaki, UniProt F1ARL5 200-546)
T3 sequence: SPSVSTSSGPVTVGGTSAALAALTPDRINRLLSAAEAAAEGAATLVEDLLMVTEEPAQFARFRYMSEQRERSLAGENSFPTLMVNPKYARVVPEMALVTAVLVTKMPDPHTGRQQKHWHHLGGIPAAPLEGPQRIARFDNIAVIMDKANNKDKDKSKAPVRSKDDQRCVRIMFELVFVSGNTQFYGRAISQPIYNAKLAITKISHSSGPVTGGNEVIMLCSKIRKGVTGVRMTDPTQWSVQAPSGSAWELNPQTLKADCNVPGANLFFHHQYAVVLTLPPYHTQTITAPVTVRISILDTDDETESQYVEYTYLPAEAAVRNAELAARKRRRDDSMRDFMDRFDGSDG

GST-Dm-Relish = target: T4, GST-Dm-Relish (Drosophila melanogaster, UniProt Q94527 99-473)
T4 sequence: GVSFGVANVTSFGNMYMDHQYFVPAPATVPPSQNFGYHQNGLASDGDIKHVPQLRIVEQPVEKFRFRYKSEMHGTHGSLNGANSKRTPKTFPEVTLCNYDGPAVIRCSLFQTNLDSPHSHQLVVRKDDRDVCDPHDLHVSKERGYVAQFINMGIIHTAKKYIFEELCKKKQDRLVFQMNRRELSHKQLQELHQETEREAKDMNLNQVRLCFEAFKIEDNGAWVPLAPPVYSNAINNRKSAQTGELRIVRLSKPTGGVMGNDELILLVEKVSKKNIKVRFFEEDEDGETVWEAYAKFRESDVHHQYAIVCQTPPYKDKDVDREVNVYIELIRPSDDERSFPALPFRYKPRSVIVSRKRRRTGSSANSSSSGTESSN

GST-Aq-NF-kB = target: T5, GST-Aq-NF-kB (Amphimedon queenslandica, UniProt A9Y5G7 2-389)
T5 sequence: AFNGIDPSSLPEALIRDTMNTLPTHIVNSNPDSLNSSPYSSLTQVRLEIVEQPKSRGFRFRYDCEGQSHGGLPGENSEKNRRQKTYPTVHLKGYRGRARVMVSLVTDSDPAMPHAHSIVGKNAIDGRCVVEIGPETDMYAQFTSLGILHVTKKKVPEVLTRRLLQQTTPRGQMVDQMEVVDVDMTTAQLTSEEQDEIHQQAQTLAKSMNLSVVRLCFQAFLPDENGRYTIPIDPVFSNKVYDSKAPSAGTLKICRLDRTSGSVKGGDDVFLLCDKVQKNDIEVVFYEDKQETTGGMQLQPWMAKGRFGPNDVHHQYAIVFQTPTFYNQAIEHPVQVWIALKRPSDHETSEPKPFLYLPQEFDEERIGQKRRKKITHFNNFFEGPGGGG

Sequence	binding signal (GST-Ap-NF-kB RHD) [z-score]	binding signal [1] [z-score]	binding signal (GST-Co-NF-kB) [z-score]	binding signal (GST-Dm-Relish) [z-score]	binding signal (GST-Aq-NF-kB) [z-score]
CCGATTAACATCACACACCCCCCTGATGTTAATCGGGTCTTGATTCGCTTGACGCTGCTG	4.13	3.15	3.85	3.82	3.48
CCGATTAACATCAGGGGGCGCACTGATGTTAATCGGGTCTTGATTCGCTTGACGCTGCTG	3.71	3.04	2.37	4.13	4.79
CCGATTAACATCAAAACAGCCCCTGATGTTAATCGGGTCTTGATTCGCTTGACGCTGCTG	3.58	4.9	1.71	3.31	5.54
CCGATTAACATCAGGAATACCCATGATGTTAATCGGGTCTTGATTCGCTTGACGCTGCTG	4.37	4.62	1.39	4.16	4.54
CCGATTAACATCAAACCCCCCCATGATGTTAATCGGGTCTTGATTCGCTTGACGCTGCTG	6.35	4.78	5.7	6.81	5.02
CCGATTAACATCAATCACCCCCATGATGTTAATCGGGTCTTGATTCGCTTGACGCTGCTG	4.03	2.63	4.35	1.86	3.32
CCGATTAACATCAGGGAAGTCCATGATGTTAATCGGGTCTTGATTCGCTTGACGCTGCTG	2.24	2.51	1.08	7.44	4.62
CCGATTAACATCATAAGCGGGGATGATGTTAATCGGGTCTTGATTCGCTTGACGCTGCTG	3.32	3.81	4.81	2.26	3.7
CCGATTAACATCAGGATGTTCCCTGATGTTAATCGGGTCTTGATTCGCTTGACGCTGCTG	2.3	1.77	1.42	1.99	4.33
CCGATTAACATCAGGGGATGGGATGATGTTAATCGGGTCTTGATTCGCTTGACGCTGCTG	3.51	3.51	2.16	1.4	2.91
CCGATTAACATCACGGAGTTCCCTGATGTTAATCGGGTCTTGATTCGCTTGACGCTGCTG	2.6	1.63	1.53	5	4.63
CCGATTAACATCAGGGGTTTCCATGATGTTAATCGGGTCTTGATTCGCTTGACGCTGCTG	5.75	5.04	1.21	8.15	5.61
CCGATTAACATCACGGGAATTTCTGATGTTAATCGGGTCTTGATTCGCTTGACGCTGCTG	5.46	7.5	5.53	5.6	6.28
CCGATTAACATCACTAAAATCCCTGATGTTAATCGGGTCTTGATTCGCTTGACGCTGCTG	3.37	3.38	1.18	5.48	3.65
CCGATTAACATCACGAGATTCCCTGATGTTAATCGGGTCTTGATTCGCTTGACGCTGCTG	3.03	3.39	2.52	1.75	3.38
CCGATTAACATCAGATATTTCCCTGATGTTAATCGGGTCTTGATTCGCTTGACGCTGCTG	3.25	5.95	5.03	2.31	6.38
CCGATTAACATCAAAAATCCCTATGATGTTAATCGGGTCTTGATTCGCTTGACGCTGCTG	5.18	5.21	1.39	6.49	5.85
CCGATTAACATCAATTACCCCCCTGATGTTAATCGGGTCTTGATTCGCTTGACGCTGCTG	5.96	4.69	6.96	4.49	5.14

Sequence	binding signal (GST-Ap-NF-kB RHD) [z-score]	binding signal [1] [z-score]	binding signal (GST-Co-NF-kB) [z-score]	binding signal (GST-Dm-Relish) [z-score]	binding signal (GST-Aq-NF-kB) [z-score]
CCGATTAACATCACCCCTCCCCATGATGTTAATCGGGTCTTGATTCGCTTGACGCTGCTG	3.7	2.55	3.58	3.67	2.92
CCGATTAACATCAGGGTATTTACTGATGTTAATCGGGTCTTGATTCGCTTGACGCTGCTG	3.45	5.05	1.4	7.1	6.01
CCGATTAACATCACATTATCCCCTGATGTTAATCGGGTCTTGATTCGCTTGACGCTGCTG	4.81	5.05	4.75	2.4	3.81
CCGATTAACATCAGGGGTATAACTGATGTTAATCGGGTCTTGATTCGCTTGACGCTGCTG	1.94	1.77	3.43	1.06	2.25
CCGATTAACATCAAAAAACACCCTGATGTTAATCGGGTCTTGATTCGCTTGACGCTGCTG	4.07	4.18	2.93	6.06	5.32
CCGATTAACATCAAAACTTCCCATGATGTTAATCGGGTCTTGATTCGCTTGACGCTGCTG	3.04	3.7	2.63	4.52	4.42
CCGATTAACATCAGGGGGTTAACTGATGTTAATCGGGTCTTGATTCGCTTGACGCTGCTG	5.36	3.73	2.64	8.09	5.06
CCGATTAACATCAGAATTGCCCCTGATGTTAATCGGGTCTTGATTCGCTTGACGCTGCTG	2.58	3.54	1.95	1.75	3.86
CCGATTAACATCACGGAGTCCCCTGATGTTAATCGGGTCTTGATTCGCTTGACGCTGCTG	6.33	4.74	2.46	7.32	4.65
CCGATTAACATCAAACACTCCCCTGATGTTAATCGGGTCTTGATTCGCTTGACGCTGCTG	4.43	3.84	3.52	1.65	4.61
CCGATTAACATCACATACTCCCCTGATGTTAATCGGGTCTTGATTCGCTTGACGCTGCTG	4.4	3.45	3.69	1.57	3.42
CCGATTAACATCAGGGGAAGGTATGATGTTAATCGGGTCTTGATTCGCTTGACGCTGCTG	3.33	4.71	5.15	2.58	3.96
CCGATTAACATCAACGGGAATTCTGATGTTAATCGGGTCTTGATTCGCTTGACGCTGCTG	4.32	5.7	3.23	4.15	4.74
CCGATTAACATCAGGGGGTTACATGATGTTAATCGGGTCTTGATTCGCTTGACGCTGCTG	6.46	4.25	3.27	6.42	4.89
CCGATTAACATCACTAATTTCCCTGATGTTAATCGGGTCTTGATTCGCTTGACGCTGCTG	3.79	4.55	4.57	2.5	4.09
CCGATTAACATCACAAATTCCCATGATGTTAATCGGGTCTTGATTCGCTTGACGCTGCTG	2.52	4.43	2.69	4.72	3.15
CCGATTAACATCAGGCATTTCCCTGATGTTAATCGGGTCTTGATTCGCTTGACGCTGCTG	3	5.12	1.77	1.97	6.69
